Data published in ChEMBL document CHEMBL3988442, “University of Dundee, Small-Polar-MMV Screening Library” (2021).

Target: AMP-activated protein kinase, AMPK (Homo sapiens) (UniProt P54646+O43741+P54619+Q9UGJ0+Q9Y478+Q13131+Q9UGI9)
Assay: AMP-dependent Kinase enzyme assay. An in vitro enzyme assay that detects ADP turnover that is directly proportional to AMPK activity. This uses naive AMPK that is activated during the assay with MK-8722
Assay type: functional
Design: scale not given: direction of the effect not stated beside the values
Settings: 30 µM

Row | Structure (SMILES) | Percent Effect [%]
1 | O=C(COc1cccnc1)NCc1nncn1C1CCCCC1 | -3.67
2 | Cc1nc2c(c(N[C@@H](CO)C(N)=O)n1)Cc1ccccc1OC2 | -0.406
3 | COc1ccc(N2CCN(C(=O)CCCc3cn[nH]c3)CC2=O)cc1 | -3.84
4 | CCOCCOC(C)C(=O)Nc1nccn1Cc1ccccc1 (stereo not given) | -2.1
5 | Cn1ccc(N2CCCC(NC(=O)c3ccc(Cl)o3)C2=O)n1 (stereo not given) | 3.82
6 | Cn1cc(CCCN2CCCC(c3cc(C(F)(F)F)[nH]n3)C2)cn1 (stereo not given) | -0.434
7 | COc1ccccc1OC(C)CNC(=O)c1cnc[nH]1 (stereo not given) | 0.827
8 | OC(CNCCc1nnc2ccccn12)c1ccc(F)c(F)c1 (stereo not given) | 14.5
9 | CNC(=O)C1CCN(c2ncnc3c2CCN(C(=O)C2CC2)C3)C1 (stereo not given) | 2.51
10 | CC1(C)CN(c2cc(C3CC3)ncn2)C[C@]1(C)O | 30.7
11 | COCc1ncc(CN2CCC3(CCNC(=O)CC3)CC2)cn1 | 0.0611
12 | CC(C)(CN1CCC2(CCNCC2)CC1)N1CCOCC1 | 0.354
13 | CC(C)c1cc(C2CCN(C(=O)Cn3nc4ccccc4n3)CC2)[nH]n1 | 13.1
14 | CCCc1ccc(CN2CCC3(CCC(=O)N(CCO)C3)CC2)o1 | 12.9
15 | COC(=O)CSCc1noc(-c2ccc(C)cc2)n1 | -5.29
16 | O=C(NCc1csc2ccc(Cl)cc12)c1cc2n(n1)CCNC2 | 10.6
17 | N#CCc1ccc(NC(=O)N[C@H](CO)Cc2ccc(O)cc2)cc1 | 9.92
18 | O=C1CCC2(CCCN(CCn3cc(Cl)cn3)C2)CN1C1CCCC1 (stereo not given) | 14.4
19 | O=C1CSCN1Cc1nc(-c2ccc(N3CCCCC3)cc2)no1 | 2.39
20 | CC(C)Oc1cc(N2CCN(Cc3ccsc3)C(CCO)C2)nc(N)n1 (stereo not given) | -13.7

Row | Structure (SMILES) | Percent Effect [%]
21 | COc1cccc([C@@]2(O)CC[C@@H]3CN(C(=O)c4ccn(C)n4)C[C@@H]32)c1 | 12.3
22 | O=C(CCn1ccnc1)N1CCCC(n2cncn2)C1 (stereo not given) | 11.8
23 | Cc1ccc(-c2noc(Cn3nc(C(N)=O)ccc3=O)n2)cc1 | 5.62
24 | Cc1ccccc1[C@@H]1CN(CCOCCO)C[C@H]1C(=O)O | -1.24
25 | CN(C)S(=O)(=O)N1CCC(C(O)c2ccc(Cl)cc2)CC1 (stereo not given) | 4.77
26 | CC(C)N(C)S(=O)(=O)c1ccc2c(c1)CCN(C(=O)c1cccnn1)C2 | -25.3
27 | CSCC(C)(O)CNS(=O)(=O)c1ccc(F)cc1 (stereo not given) | -4.97
28 | Oc1ccc(Br)c(CNc2cccc(-c3nnc[nH]3)c2)c1 | 23.8
29 | Cn1nccc1-c1cccc(CC2CCN(S(C)(=O)=O)C2)n1 (stereo not given) | 8.3
30 | CC(C)c1nc(C2CCCN2CCOCC2CC2)no1 (stereo not given) | 7.32
31 | Cc1n[nH]c(C)c1NC(=O)NCc1ccccn1 | -10.3
32 | COc1ccc(-c2cnc(CN(CC(N)=O)C3CCCC3)o2)cc1 | -2.59
33 | CC(C)(CNC(=O)c1ccco1)NC(=O)OC(C)(C)C | -6.6
34 | CN(C)S(=O)(=O)N1CCCC(c2nccnc2-c2cccc(Cl)c2)C1 (stereo not given) | 16
35 | CCN(Cc1ccncc1)C1CCN(c2ccccc2)C1=O (stereo not given) | -7.01
36 | Cc1cc(-c2cnc(N3CCC(C(N)=O)CC3)nc2C(C)C)on1 | 21.5
37 | CCCn1cc(-c2cc(C(=O)N(C)C)c3cccc(C)c3n2)cn1 | 7.04
38 | CCn1nc(C(C)C)cc1C(=O)NCC1CCCN(c2ccccn2)C1 (stereo not given) | 6.64
39 | COC(=O)C(NC(=O)c1ccc(C)cc1C)c1cccnc1 (stereo not given) | 2.32
40 | CC(C)(C)c1nc(CNc2cc3c(cc2Cl)NC(=O)CO3)no1 | 2.92
